Screening data (PubChem)
LGR2 inh: inhibitors of bursicon-induced LGR2 CRE-luciferase signal, primary screen, cell-based, HEK293, CRE-luciferase reporter, bursicon stimulation | bursicon-stimulated, 4 h | inhibition, % at 9.99 µM | hit rate 0.35% among 380,000;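 active means drop in luminescence signal, shown as inhibition above about 50% in the replicate tests, limit read from the data, passing the limit was not always enough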;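 further: agonist challenge used bursicon conditioned medium at about half maximal strength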
KKLEB cytotox: cytotoxicity in KKLEB CF airway cells, primary screen, cytotoxicity control for CF NF-kB inhibitor project, cell-based, uHTS, fluorescence assay plates; hit rate 0.36% among 360,000; KKLEB CF airway cells viability, ATPlite luminescence, overnight; stronger effect = lower value; cells stimulated with P. aeruginosa culture filtrate; activity change (cytotoxicity), % at 5 µM; AID 602141, 2011;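 active means corrected activity change at or below -50% at 5 µM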
hiPSC survival: enhancers of single-cell hiPSC survival, primary screen, ATPlite luminescence. survival enhancement, % at 20 µM. hit rate 0.044% among 360,000. AID 602274, 2012. 100% = ROCK inhibitor wells, 0% = DMSO; in the data active means survival enhancement above about 18%;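 further: cells exposed to compounds for 16 hours before the ATP read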
HIF-2a block: HIF-2a reporter inhibitors, primary screen, luminescence, 786-0 RCC cells. 786-0 RCC cells HIF-2a reporter, luciferase luminescence, overnight. inhibition, % at 18.8 µM. hit rate 0.72% among 360,000. AID 624352, 2012;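 active means inhibition of the luminescence signal of 40% or more relative to plate controls, in a single-dose primary screen at 18.75 µM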
TWEAK Fn14 block: inhibitors of TWEAK-Fn14 signaling, primary screen, luciferase reporter cells, uHTS; TWEAK-stimulated Fn14 reporter cells, luciferase luminescence, 8 h; inhibition, % at 10 µM; hit rate 2% among 360,000; AID 1159606, 2016; in the data active means inhibition above about 50%
CF NFkB inh: inhibitors of PAF-induced NF-kB signaling, primary screen, cell-based, GFP fluorescence, uHTS; KKLEB NF-kB-GFP reporter, GFP fluorescence overnight; inhibition, % at 5 µM; AID 588850, 2011; hit rate 0.86% among 360,000;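 active means at least 50% inhibition at 5 µM, scaled per plate between neutral and stimulator controls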;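 further: PAF is a Pseudomonas aeruginosa culture filtrate used as stimulus; plate controls were PAF-stimulated DMSO wells for no effect and unstimulated DMSO wells for full effect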
CF NFkB conf: inhibitors of PAF-induced NF-kB signaling, retest, confirmation, cell-based, GFP fluorescence, single concentration; KKLEB CF airway cells, overnight; hit rate 64% among 1,300; shares compounds with CF NFkB inh; inhibition, % at 5 µM; in the data active means inhibition above about 40%;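 further: stimulus PAF is a Pseudomonas aeruginosa filtrate and not platelet activating factor; plate controls were DMSO wells with stimulus for no effect and unstimulated DMSO wells for full effect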
Mdm2 MdmX conf: retested Mdm2-MdmX interaction blockers, confirmation, cell-based, luminescence, single concentration, set 2 | shares compounds with HIF-2a block | SaOS-2 split-luciferase Mdm2/MdmX complementation | inhibition, % at 8 µM | hit rate 99% among 740;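 active means mean inhibition of the luminescence signal across two replicates at or above 26 percent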
Target sequence (O15151 whole entry, looked up): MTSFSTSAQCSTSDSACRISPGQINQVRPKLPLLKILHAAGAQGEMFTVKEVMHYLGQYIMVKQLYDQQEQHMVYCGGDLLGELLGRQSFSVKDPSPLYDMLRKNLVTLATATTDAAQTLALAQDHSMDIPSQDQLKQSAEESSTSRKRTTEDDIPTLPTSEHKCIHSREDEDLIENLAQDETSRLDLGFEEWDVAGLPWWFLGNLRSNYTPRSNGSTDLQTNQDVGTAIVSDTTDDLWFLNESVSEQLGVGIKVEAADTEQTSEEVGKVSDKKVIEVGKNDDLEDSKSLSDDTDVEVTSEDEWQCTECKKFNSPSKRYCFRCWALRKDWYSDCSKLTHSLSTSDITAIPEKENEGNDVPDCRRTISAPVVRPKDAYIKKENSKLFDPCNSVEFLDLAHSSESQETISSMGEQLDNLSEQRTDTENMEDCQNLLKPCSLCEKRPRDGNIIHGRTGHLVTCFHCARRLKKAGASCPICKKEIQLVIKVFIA
Target sequence (Q00987 whole entry, looked up): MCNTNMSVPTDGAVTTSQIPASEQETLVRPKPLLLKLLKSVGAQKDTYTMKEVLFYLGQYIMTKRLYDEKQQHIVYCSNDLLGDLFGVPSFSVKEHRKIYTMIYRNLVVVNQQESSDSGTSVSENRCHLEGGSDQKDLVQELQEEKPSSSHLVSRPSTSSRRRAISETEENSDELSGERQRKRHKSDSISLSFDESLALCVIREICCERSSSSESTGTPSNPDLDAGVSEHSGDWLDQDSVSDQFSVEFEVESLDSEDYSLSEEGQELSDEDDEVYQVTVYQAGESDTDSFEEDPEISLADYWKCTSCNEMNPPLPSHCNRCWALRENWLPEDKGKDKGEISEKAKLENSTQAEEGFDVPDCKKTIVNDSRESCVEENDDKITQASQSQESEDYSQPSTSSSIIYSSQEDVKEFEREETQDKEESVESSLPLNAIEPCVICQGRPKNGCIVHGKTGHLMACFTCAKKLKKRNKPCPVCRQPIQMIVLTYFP
* = called active by the depositor; nt = not tested or not shown. This is a sample that favours compounds with a hit; in the whole collection about 2.3% have one here.

SMILES	LGR2 inh	KKLEB cytotox	hiPSC survival	HIF-2a block	TWEAK Fn14 block	CF NFkB inh	CF NFkB conf	others
O=C(C[C@@H]1CC[C@H]2[C@@H](COC[C@@H](O)CN2S(=O)(=O)c2ccc(F)cc2)O1)N[C@H]1CCN(Cc2ccccc2)C1	2.1	nt	nt	nt	nt	nt	nt
COc1cc(C(=O)O/N=C(\N)c2ccccn2)cc(OC)c1OC	-19.4	5.6	0.5	-39.9	-30.3	-25.0	nt
CCCCN(c1ccccc1)c1ncnc(N)c1[N+](=O)[O-]	17.5	-15.1	-2.5	14.8	82.9*	76.2*	93.2*	Mdm2 MdmX conf=86.2*
COc1ccc(/C=C(/C(=O)c2cccs2)N2C=CC=CC2=C(C#N)C#N)cc1	nt	-22.4	-3.8	1.3	33.9	28.8	nt
COc1cc(-c2nc(-c3ccc(NC(=O)c4ccc5c(c4)OCO5)cc3)no2)cc(OC)c1OC	nt	-49.3	1.7	-137.9	-90.4	58.0*	42.2*	Mdm2 MdmX conf=87.7*
COc1ccc2[nH]c(=O)c3c(c2c1)OC(C)(C)C=C3	nt	-7.3	-1.8	21.9	-5.1	86.5*	97.6*	Mdm2 MdmX conf=98.5*
CO[C@@H]1CN(C)C(=O)c2cc(NS(=O)(=O)CC(F)(F)F)ccc2OC[C@H](C)N(CC2CCCCC2)C[C@H]1C	10.2	nt	nt	nt	nt	nt	nt
Cc1nc(NC(=O)c2cc3ccccc3o2)ccc1Br	-91.7	-8.3	-0.4	-234.3	-12.2	-1.1	nt
FC(F)(F)c1ccccc1Cc1c(-c2ccco2)nc2ccc(Br)cn12	nt	-16.8	1.4	23.6	14.9	62.5*	11.3
CCCNC(=O)N[C@H]1C=C[C@H](CC(=O)NC2CCCCC2)O[C@H]1CO	-6.6	nt	nt	nt	nt	nt	nt
C[C@H](CO)N1C[C@H](C)[C@@H](CN(C)C(=O)Nc2ccc(F)cc2)OCCCC[C@H](C)Oc2ccc(NS(=O)(=O)c3ccccc3)cc2C1=O	-1.7	nt	nt	nt	nt	nt	nt
CC(=C/c1ccccc1)/C=N/n1c(-c2ccncc2)n[nH]c1=S	17.5	-4.2	4.6	16.0	77.5*	76.3*	78.4*	Mdm2 MdmX conf=89.2*
Cn1c(Sc2ccc(Cl)cc2)c(C=O)c2ccccc21	nt	-28.9	-0.9	26.3	80.1*	76.3*	81.1*	Mdm2 MdmX conf=92.5*
O=C(C[C@H]1CC[C@@H]2[C@H](COC[C@H](O)CN2C(=O)c2ccncc2)O1)NC1Cc2ccccc2C1	-2.4	nt	nt	nt	nt	nt	nt
c1ccc2c(c1)cnc1ccccc12	-5.7	3.0	-0.1	-0.9	7.2	0.2	nt
O=C(c1ccc(S(=O)(=O)c2cccc(Cl)c2)c([N+](=O)[O-])c1)N1CCN(Cc2ccccc2)CC1	5.2	-39.4	-2.6	28.2	83.8*	77.5*	-94.8	Mdm2 MdmX conf=101.0*
Cc1ccc2[nH]cc(C(=O)CCl)c2c1	0.3	-18.8	-3.9	15.8	-8.9	60.0*	85.6*	Mdm2 MdmX conf=103.5*
CC1(C)O[C@@H]2C[C@H]3[C@@H]4CCC5=CC(=O)C=C[C@]5(C)[C@@]4(F)[C@@H](O)C[C@]3(C)[C@]2(C(=O)CO)O1	-36.2	37.2	7.0	20.5	1.5	66.9*	29.9
COC(=O)[C@]1(C)CCC[C@@]2(C)C3CC[C@@]4(C)C[C@]3(CCC21)CC(=O)N4 (stereo partly drawn)	12.0	-4.6	-0.9	12.3	-15.4	31.7	nt
O=C(OCC(=O)N1CCCC1=O)c1nc(Cl)c(Cl)c(Cl)c1Cl	-12.6	-0.2	-0.4	7.6	90.8*	60.2*	-19.7
CO[C@H]1CN(C)C(=O)c2cc(NC(C)=O)ccc2OC[C@@H](C)N(CCC(F)(F)F)C[C@H]1C	-3.0	nt	nt	nt	nt	nt	nt
C[C@H]1CN([C@@H](C)CO)C(=O)c2cccc(NC(=O)c3ccc(-c4nccs4)cc3)c2O[C@H]1CN(C)S(=O)(=O)c1cn(C)cn1	-6.1	nt	nt	nt	nt	nt	nt
CCCNC(=O)N1CC2(CCN(Cc3ccccn3)CC2)c2c(n(C)c3cc(OC)ccc23)[C@H]1CO	-18.4	nt	nt	nt	nt	nt	nt
CC(=O)N1[C@H](C(=O)Nc2ccccc2)[C@@H](CO)[C@@H]2Cn3c(ccc(C4=CCCC4)c3=O)[C@@H]21	7.0	nt	nt	nt	nt	nt	nt
CC1(C)Cc2c(C#N)c(NC3CCCCC3)nc(-c3ccco3)c2CO1	nt	-11.9	-1.2	2.0	11.2	11.2	nt
SMILES	LGR2 inh	KKLEB cytotox	hiPSC survival	HIF-2a block	TWEAK Fn14 block	CF NFkB inh	CF NFkB conf	others
COC(=O)C[C@H]1C[C@@H]2c3cc(NS(=O)(=O)c4ccccc4)ccc3O[C@@H]2[C@H](CO)O1	0.2	nt	nt	nt	nt	nt	nt
Oc1ccc(C[C@H]2CNC(=S)N2CC2CCCN2C[C@H](Cc2ccc(O)cc2)N2C[C@H](Cc3ccccc3)N(CC3CCCCC3)C2=S)cc1 (stereo partly drawn)	15.1	-7.1	-3.7	-27.7	62.3*	51.5*	45.4*
COc1cccc(-c2ccc3ncnc(NCc4cccnc4)c3c2)c1	12.2	-15.8	-1.7	26.4	73.8*	71.0*	83.4*
Cc1ccc(N(C)C(=O)c2cc(S(=O)(=O)N3CCCCC3)c[nH]2)cc1	9.5	0.7	-1.4	10.4	15.0	50.3*	56.4*
FC(F)Sc1ccc(NC(=S)NC(c2ccccc2)c2ccccc2)cc1	44.1	-45.2	-1.2	-11.4	54.0*	50.7*	57.0*
O=C(/C=C/c1cccs1)Nc1cccc(NC(=O)/C=C/c2cccs2)n1	43.3	-22.0	-2.5	-227.0	72.8*	58.1*	63.7*
C[C@@H]1CN([C@H](C)CO)C(=O)c2cc(NS(=O)(=O)c3ccccc3)ccc2O[C@@H](C)CCCCO[C@@H]1CN(C)C	3.1	nt	nt	nt	nt	nt	nt
Cc1ccc(S(=O)(=O)/N=C(\CCl)N2CCOCC2)cc1	-4.2	-13.9	-1.0	24.1	4.8	57.5*	70.2*
Cc1ccc(OCC(=O)Nc2cccc(S(=O)(=O)N3CCCC3)c2)cc1C	11.0	-9.9	-1.7	-6.4	0.4	22.3	nt
CN(c1ncnc(N)c1[N+](=O)[O-])C1CCCCC1	28.1	-1.0	0.2	18.7	81.3*	83.7*	93.3*	Mdm2 MdmX conf=87.1*
Cc1ccc(-c2cc(C(=O)N(C)Cc3cnn(C)c3C)c3cc(Br)ccc3n2)cc1	71.3*	-6.7	2.0	-42.6	26.5	66.9*	58.1*
Cc1ccc2nsnc2c1NC(=O)c1ccc([N+](=O)[O-])o1	nt	6.9	-0.3	37.8	4.6	72.6*	37.0
Oc1ccc(Nc2nc(NCC3CCCO3)c3ccccc3n2)cc1 (stereo not drawn)	nt	6.1	-2.0	22.4	7.7	-25.8	nt
